HepG2 tox: qHTS for Inhibitors of TGF-b: Cytotox Counterscreen; actives 0.76% (n = 410,000); Potency, µM (top dose mostly 46.1 µM), for the others: top-dose activity change, negative = cytotoxicity, actives largely listed as cytotoxic; HepG2 CAGA-GFP viability, ATP luminescence, 18 h
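HepG2 CAGA-GFP cells (1000/well, DMEM with 1% FBS) received compound, then TGF-beta at 500 pg/mL final, and were incubated 18 hours at 37 degrees C. Viability was read by CellTiter-Glo luminescence. Media-only wells were set as complete cell-killing and DMSO as no toxicity.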
TGFb SMAD3 inh: qHTS for Inhibitors of TGF-b; Potency, µM (top dose mostly 46.1 µM), for inactives: at the top dose activity, negative = inhibition, actives largely listed as inhibitors; AID 588855, 2011; HepG2 CAGA-GFP TGF-b/SMAD3 reporter, GFP fluorescence, 18 h; TGF-beta stimulated, 500 pg/mL final; actives 1.2% (n = 410,000); also: % is scaled to controls: 0 for no effect and ±100 for the full control effect; nearly all actives have a fitted effect of over 65% in size
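Cell-based qHTS in HEPG2 carrying a CAGA-GFP Smad reporter; compounds added before 500 pg/mL final TGF-beta, 18 h incubation at 37 degrees C, GFP fluorescence quantified per cell by imaging cytometry.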
VP16 counter: VP16 counterscreen qHTS for inhibitors of ROR gamma transcriptional activity; Drosophila S2 Gal4-VP16 UAS-luciferase, luminescence, 20 h; Potency, µM (top dose mostly 53.6 µM), inactives show top-dose activity, negative = inhibition, most hits filed as inhibitors; actives 3.5% (n = 310,000); AID 2546, 2010;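 also: Gal4-VP16 expression switched on by copper sulfate through the metallothionein promoter; % is scaled to controls: 0 for no effect and ±100 for the full control effect; nearly all actives have a fitted effect of over 50% in size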
RORgamma inh: qHTS for inhibitors of ROR gamma transcriptional activity; actives 5.4% (n = 310,000); Nuclear receptor ROR-gamma (Mus musculus), P51450; Potency, µM (doses to about 53.6 µM), for the others: top-dose activity change, negative = inhibition, usual class: inhibitors; Drosophila S2 Gal4-RORgamma UAS-luciferase reporter, 20 h; also: % is scaled to controls: 0 for no effect and ±100 for the full control effect; nearly all actives have a fitted effect of over 60% in size
Target sequence (P51450 whole entry, looked up, the tested form may be a part): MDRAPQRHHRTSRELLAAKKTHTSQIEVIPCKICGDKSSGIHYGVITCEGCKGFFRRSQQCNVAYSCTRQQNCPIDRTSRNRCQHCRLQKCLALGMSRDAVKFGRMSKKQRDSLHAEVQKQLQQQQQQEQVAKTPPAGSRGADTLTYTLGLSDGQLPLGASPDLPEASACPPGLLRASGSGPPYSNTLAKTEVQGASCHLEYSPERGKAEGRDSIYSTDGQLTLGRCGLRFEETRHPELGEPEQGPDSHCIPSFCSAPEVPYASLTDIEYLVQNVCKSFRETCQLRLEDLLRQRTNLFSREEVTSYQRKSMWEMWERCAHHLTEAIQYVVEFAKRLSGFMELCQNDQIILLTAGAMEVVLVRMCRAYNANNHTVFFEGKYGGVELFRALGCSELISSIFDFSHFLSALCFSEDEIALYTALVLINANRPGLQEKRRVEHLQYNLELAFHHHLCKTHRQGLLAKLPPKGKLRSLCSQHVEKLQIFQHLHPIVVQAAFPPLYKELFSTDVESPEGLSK
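Stable Schneider cell line, Gal4 DNA-binding domain fused to ROR gamma, UAS-luciferase. Cmpd 1 hr RT → CuSO4 700 uM final → 20 hr RT → luciferase reagent 10 min → luminescence.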
ATXN2 expr inh: Primary qHTS for Inhibitors of ATXN expression; HEK-293 ATXN2-luciferase reporter, luminescence, 24 h; Potency, µM (top dose mostly 57 µM), for inactives: at the top dose activity change, negative = inhibition, hits mostly inhibitors; actives 0.72% (n = 360,000); AID 1745845, 2022; also: % is scaled to controls: 0 for no effect and ±100 for the full control effect; nearly all actives have a fitted effect of over 55% in size
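qHTS (up to 57 uM final) was run with 24 h compound exposure of reporter cells at 37 °C. Each well was multiplexed: SteadyGlo luminescence measured ATXN2-luciferase expression after a fluorogenic Gly-Phe-AFC viability readout (25 uM final).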
S2 tox: Viability Counterscreen for Primary qHTS for Inhibitors of ATXN expression. S2 cells (HEK-293 line with an ATXN2-luciferase reporter) viability, CellTiter-Fluor protease fluorescence, 24 h. Potency, µM (highest dose often 56.7 µM), most hits filed as cytotoxic. actives 0.49% (n = 400,000). AID 651635, 2014; also: nearly all actives have a fitted effect of over 40% in size
Starred values were filed as active, the others as inactive; i = inactive; ? = inconclusive; / = no result given; ! = not confirmed by another sample; [ ] = remark or other dose. A selection: hits, their analogues and other compounds. The true share with any hit is near 6.1%. Calls follow the shape of the dose curve; as a rule, active = well fitted curve in the direction sought with a large enough effect; inconclusive = small, poorly fitted or top-dose-only effect, or another doubt; inactive = no such curve, though single readings can be large; an effect the other way counts as inactive or inconclusive. Potency is read from the fitted curve at half-maximal effect.

SMILES	HepG2 tox	TGFb SMAD3 inh	VP16 counter	RORgamma inh	ATXN2 expr inh	S2 tox
C/C(=N\NC(=O)CSCc1ccc([N+](=O)[O-])cc1)c1ccccc1	32%	-2%	-26%	?	-18%	/
CCc1cccc2sc(N3CCN(C(=O)c4ccc([N+](=O)[O-])o4)CC3)nc12	-96%	18µM*	/	/	?	/
Cc1ccc(-c2cc(C(F)F)nc(S(C)(=O)=O)n2)cc1	-188%	?	?	10µM*	?	?
COC(=O)C(c1ccccc1Cl)N1CCc2sccc2C1 (configuration not stated)	/	/	?	3.5µM*!	-1%	i
COc1ccc(CCNC(=O)Cn2cc(C(=O)c3ccc(Cl)cc3)c(=O)c3ccc(C)nc32)cc1OC	-28%	-2%	/	/	-4%	i
Cc1ccc2c(/C=C/c3ccc(N(C)C)cc3)ccnc2c1	-33%	?	/	/	/	/
CC(C)CC(=O)/C(=C\c1ccc(Cl)cc1Cl)n1cncn1	7.9µM*	7.1µM*	5µM*	4.5µM*	/	?
Cc1ccc(/C=N/NC(=O)c2csc(C)c2)o1	-25%	-6%	-10%	26%	27%	i
COc1ccc(C(=O)NC(=S)Nc2cccc3nc(C)ccc23)cc1OC	-2%	-14%	0%	?	-31%	i
C=C(C)CNC(=S)N/N=C/c1ccc([N+](=O)[O-])cc1	5%	-11%	4.5µM*	1.1µM*	-37%	?
COCCn1ccc2c(OCC(=O)Nc3ccccc3F)cccc2c1=O	2%	0%	/	/	9%	?
COc1ccccc1-c1ccc2ncnc(Nc3ccccc3)c2c1	/	/	4%	35%	/	/
CCCC(=O)N1CCN(c2ccc(NC(=S)NC(=O)c3cccc(C)c3)cc2)CC1	9%	0%	?	?	?	?
CCc1ccccc1NC(=O)Cn1nnc2sc3c(c2c1=O)CCC(C(C)(C)C)C3 (configuration not stated)	-5%	11%	/	/	-12%	i
CCc1nnc(NC(=O)CSc2ncnc3c2oc2ccccc23)s1	0%	-4%	1%	-17%	-3%	i
COc1cccc(CNC(=O)c2c3c(nc4ccccc24)C(=O)N(C2CCCCC2)C3)c1	-4%	2%	/	/	/	/
Cc1ccc(NCC(=O)c2ccccc2)cc1Cl	-16%	-4%	-2%	6%	34%	i
C=CCNC(=S)NNc1nc(Nc2ccccc2)nc(N2CCCCC2)n1	-9%	?	?	4µM*	-17%	i
CCC(=O)NNC(=S)NC(=O)c1ccc(C)cc1	-21%	?	18µM*	3.2µM*	?	i
O=C(NCc1cccs1)C1Cc2c(-c3ccccc3Oc3ccccc3)ccnc2O1 (configuration not stated)	-9%	7%	/	/	-20%	?
Cc1ccc(S(=O)(=O)NC(=NCC(=O)O)c2ccccc2)cc1	3.2µM*	4%	0%	-2%	1%	i
CSCCC1NC(=S)N(Cc2ccccc2)C1=O (configuration not stated)	-23%	?	-22%	-45%	?	i
CCOC(=O)c1ccc(NC(=O)CSc2ncc(S(=O)(=O)c3ccc(C)c(Cl)c3)c(=O)[nH]2)cc1	-15%	-29%	/	/	11%	i
Cc1nc2ccccc2n1CSc1ccccc1	2%	1%	-29%	14µM*	-5%	i
CC1CCC(C(C)C)C(OC(=O)C[n+]2cc(-c3ccc(Cl)cc3)n3c2CCC3)C1 (configuration not stated)	-36%	11µM*	?	-19%	?	i
CC(C)n1c(CN(C)Cc2ccccc2)nc2c1c(=O)n(C)c(=O)n2C	-24%	0%	1.3µM*	?	?	?
